Many of the other results were omitted from the sample, so hits are more common in it than they were.
PNC assembly inh = blocks assembly of the perinucleolar compartment; PC3M PTB-GFP, PNC prevalence imaging, 16 h; hits give low values; activity change (PNC), negative = inhibition, % at 10 µM; 140,000 tested, 3.1% active;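 active means readout at or below -70, meaning at least 70% loss of cells showing the perinucleolar compartment, a nuclear body marking cancer cells; inconclusive means readout between -30 and a set limit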;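 further: plate controls were DMSO wells for no effect and camptothecin positive control wells for full effect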
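PC3M cells stably expressing PTB-GFP, 750–1000 cells/well, treated 16 h at 37 °C with compound (23 nl of library stock), in duplicate. After paraformaldehyde fixation and Hoechst stain, imaged at 20x; PNC prevalence scored by image analysis.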
Lamin A splicing = changes lamin A minigene splicing in HeLa cells | HeLa LMNA splicing GFP/RFP minigene ratio, 48 h | AID 1487 | Potency, µM (titrated, usually from 46.1 µM), for inactives: at the highest dose ratio change, negative = inhibition, hits mostly inhibitors | 200,000 tested, 0.01% active; active means well fitted inhibition curve with a large enough effect in the signal ratio, with a control signal flat, not every such curve was filed as active; inconclusive means small, poorly fitted or top-dose-only effect, or effect the other way, or a change in a side signal; the % refers to the signal ratio; further: potency means the concentration at half of the fitted maximal effect
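Read-out is the ratio of GFP to DsRed2 object intensity, acquired by 488 nm laser-scanning cytometry on HeLa lamin A-EGFP minigene reporter cells. Compound incubation 48 hrs at 37 °C in Opti-MEM with 2% FBS; DMSO 0.5% final.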
IMPase inh = cell-permeable inhibitors of inositol monophosphatase (IMPase); P97697; CHO-M1 cells, IP1 accumulation, HTRF TR-FRET ratio; inhibition (IP1 accumulation), % at 46.1 µM; 120,000 tested, under 10 active; active means well fitted curve in the direction sought with a large enough effect in the signal ratio, not every such curve was filed as active; inconclusive means small, poorly fitted or top-dose-only effect, or a change in a side signal; inactive means no such curve, though single readings can be large or run the other way; the % refers to the signal ratio;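 further: cells stimulated with carbachol in lithium chloride buffer; plate controls were DMSO basal wells for no effect and reference inhibitor wells for full effect; higher means more IMPase inhibition seen as more IP1 and lower FRET ratio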
Target sequence (P97697 whole entry, looked up): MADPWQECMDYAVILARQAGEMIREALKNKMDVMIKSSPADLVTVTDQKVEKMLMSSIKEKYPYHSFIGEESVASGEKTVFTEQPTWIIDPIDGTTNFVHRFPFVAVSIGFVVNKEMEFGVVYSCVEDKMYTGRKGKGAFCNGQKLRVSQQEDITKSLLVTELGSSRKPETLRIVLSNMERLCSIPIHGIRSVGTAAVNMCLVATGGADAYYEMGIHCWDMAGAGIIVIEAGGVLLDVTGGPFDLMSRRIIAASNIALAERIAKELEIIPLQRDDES
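In this qHTS, compounds (final up to 46 uM) act on CHO-M1 cells that are then activated through the M1 receptor with carbachol, in pH 7.4 buffer containing 50 mM LiCl, for 30 min. IP1 accumulation is quantified by the IP-One immunoassay.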
Starred values were filed as active, the others as inactive; ? = inconclusive; · = not tested or not shown; ! = a repeat was not active; [ ] = remark or other dose. Unless noted, on the % scale 0 is the no-effect control and ±100 the full control effect.

SMILES	PNC assembly inh	Lamin A splicing	IMPase inh
CCn1c(SCC(=O)Nc2nnc(C)s2)nnc1-c1ccncc1	-8.9	-5.4%	-4.5
CCC1Oc2ccc(C)cc2N(CC(=O)N2CCN(c3ccccc3OC)CC2)C1=O (stereo not given)	·	-14.7%[46 µM]	·
N#C/C(=N\O)c1nc(-c2ccccc2)cs1	-126.9*!	?	-8.8
O=C(NC1CC(=O)N(c2ccc(F)cc2)C1)C(c1ccccc1)c1ccccc1 (stereo not given)	·	17.2%[46 µM]	·
COc1cccc(C2=NOC(C(=O)NCc3ccc(F)cc3)C2)c1 (stereo not given)	26.9	10.1%	4.8
Cc1ccc(N=C2NC(=O)/C(=C/c3cn(C)c4ccccc34)S2)cc1C	25.3	2.2%	·
Cn1c(SCc2ccccc2)nnc1-c1ccc2c(c1)OCO2	-14.7	5.5%	-8.4
Cc1cc(C)c(C)c(OCC(=O)NCC2CCCO2)c1 (stereo not given)	-90.4*	-6.2%	-14.9
Cn1c2c(c(=O)n(C)c1=O)CN(CCCN1CCOCC1)CN2	-84.1*	5.5%	-4.6
COc1ccc(C(=O)NC(NC(=S)Nc2ccc(S(N)(=O)=O)cc2)C(Cl)(Cl)Cl)cc1 (stereo not given)	-11.0	-7.3%	0.4
COc1ccc(OCC(=O)N/N=C\c2ccco2)cc1	·	-3.2%[46 µM]	·
CC1=CC(C)(C)N(S(=O)(=O)c2ccc(C)cc2)c2cc(C)ccc21	-95.2*	?	8.0
COc1cc(/C=N/Nc2snc(SC)c2C#N)cc(OC)c1OC	-105.3*	-3.4%	6.3
COc1ccc(CC(=O)NCCS(=O)(=O)N2CCN(c3ccc(F)cc3)CC2)cc1OC	·	-3.2%[46 µM]	·
Cc1ccc(OC(C)c2nnc(N)s2)cc1Cl (stereo not given)	-14.0	?	8.7
COc1ccc(Nc2cc(C)c3cc(NC(=O)Cc4ccc(Cl)cc4)ccc3n2)cc1	·	-11.6%[46 µM]	·
Cc1c(C(=O)N2CCC(C)CC2)c(S(=O)(=O)Nc2cccc(C#N)c2)c(C)n1C	·	-7.3%[46 µM]	·
O=C(NNC(=O)c1ccccc1[N+](=O)[O-])c1ccccc1[N+](=O)[O-]	·	18.2%[46 µM]	·
N#Cc1cn(Cc2cccc(Cl)c2)c2ccccc12	-102.9*	4.0%	?
CC(C)c1ccc(C(=O)N2CCN(c3cnn(C)c(=O)c3Cl)CC2)cc1	·	22.5%[46 µM]	·
CCc1ccccc1NC(=O)N1CCc2cc(OC)c(OC)cc2C1CC(=O)OC (stereo not given)	·	-8.9%[46 µM]	·
Cc1nn(-c2ccccc2)c(N2CCCC2)c1/C=N/NC(=O)c1ccccc1O	-103.8*	?	·
O=C(NCc1cccs1)C1CCCN(c2ncccn2)C1 (stereo not given)	-86.0*	23.1%	-2.3
CC(=O)c1cccc(NC(=O)c2ccc(-n3c(C)nnc3C)cc2)c1	·	-10.3%[46 µM]	·
CC(C)(C)c1cc[n+](-c2nc([O-])sc2C=O)cc1	-113.4*	7.3%	·
SMILES	PNC assembly inh	Lamin A splicing	IMPase inh
COc1ccc2cc(/C=N/NC(=O)c3ccc(CN(c4ccc(C)c(C)c4)S(C)(=O)=O)cc3)c(Cl)nc2c1	17.8	-9.1%	-8.4
CCCCOC(=O)c1c(N)n(-c2ccc(OC)cc2OC)c2nc3ccccc3nc12	·	·	-5.4
CC(C)(C)NC(=O)[C@H]1CC[C@H]2[C@@H]3CC[C@H]4NC(=O)C=C[C@]4(C)[C@H]3CC[C@]12C	·	?	0.6
COc1ccccc1N1CCN(Cc2nnc(-c3ccccc3C)o2)CC1	·	·	7.2
COc1ccc(C2C(C(=O)Nc3cccnc3)=C(C)Nc3nc(-c4cccs4)nn32)cc1 (stereo not given)	-8.2	?	8.0
O=C(NC(=S)Nc1ccc(N2CCOCC2)cc1)c1cccc([N+](=O)[O-])c1	4.6	8.6%	·
CC(C)c1nn2c(=O)cc(COC(=O)c3cccs3)nc2s1	·	2.8%[46 µM]	·
CCCNC1=C(N(C(C)=O)c2cccc(F)c2)C(=O)c2ccccc2C1=O	-90.0*	?	·
O=c1c2ccccc2c2ccccc2c(=O)n1Cc1cccnc1	10.1	13.0%	19.0
C=CCN(CC=C)C(=O)c1ccccc1NC(=O)c1ccccc1C	?	22.1%	4.9
CCOC(=O)N1CCN(S(=O)(=O)N2CCCC(C(=O)NCc3cc(Br)ccc3OC)C2)CC1 (stereo not given)	·	-2.6%[46 µM]	·
Cc1ccccc1N=Nc1c(C)[nH]n(-c2ccccc2)c1=O	·	-5.1%[46 µM]	·
NCCc1nnc(SCC(N)=O)o1	9.8	-2.1%	-1.8
O=C(CCC1COc2ccccc2O1)NCC1COc2ccccc2O1 (stereo not given)	-100.0*	-0.4%	8.0
